hgDAF12 agonist: hgDAF-12 agonism, primary luciferase screen. HEK293 GAL4-hgDAF12 UAS-luciferase reporter, agonist luminescence; normalized to butyrate control. activation, % at 6.8 µM. 370,000 compounds, 1.8% hits. AID 687014;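 active means activation above a cutoff set at the mean of all screened compounds plus 3 SD, cut at about 10% in these data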;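 further: 0% = DMSO wells and 100% = sodium butyrate wells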
ssDAF-12 act: S. stercoralis DAF-12 activation, primary screen; HEK293 ssDAF-12/GRIP1 lit1-tk-luc reporter, luminescence; % of 3 µM dafachronic acid response; activation, % at 6.8 µM; 370,000 compounds, 1% hits; AID 652126;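 active means activation above the mean over all tested compounds plus 3 SD, cut at about 0.9% in these data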;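 further: 0% = DMSO-only wells and 100% = 3 µM delta7-dafachronic acid wells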
PolyA inh: blocks polyadenylation in yeast reporter cells | S. cerevisiae SKY197-pL101 polyadenylation reporter, beta-gal luminescence; efflux-impaired pdr1/pdr3 knockout yeast; score 100 = 6 SD above DMSO | activity score, % at 12 µM | 300,000 compounds, 0.02% hits | AID 1875;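 active means lowest replicate activity score at least 50, where 100 means six control SD above control mean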;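 further: yeast exposed to compound for 9 h at 30 °C; higher score means more reporter readthrough which indicates perturbed polyadenylation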
hcDAF12 agonist: activates DAF-12 receptor from parasite H. contortus; HEK293 hcDAF-12 lit1-tk-luc reporter, luminescence; 0% DMSO, 100% Δ7-dafachronic acid; 370,000 compounds, 1.4% hits; activation, % at 6.8 µM; AID 652067;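 active means activation above the mean of all tested compounds plus 3 SD, cut at about 5.5% in these data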;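 further: 100% = response to 3 µM Δ7-dafachronic acid high control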
DAX1 inh-1: DAX1 (NR0B1) inhibition, primary screen | 370,000 compounds, 1.1% hits | inhibition, % at 6.8 µM | HEK293T StAR-luciferase reporter, SF-1/DAX-1 repression relief | AID 652010;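 active means inhibition above the mean over all tested compounds plus 3 SD, cut at about 3.6% in these data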;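 further: 0% = DAX-1 cells with DMSO and 100% = cells lacking DAX-1 with DMSO; higher inhibition means more luminescence from relief of DAX-1 repression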
DAX1 inh-2: inhibits human nuclear receptor DAX1. P51843. HEK293 Gal4-DAX1 luciferase reporter, luminescence. inhibition, % at 6.75 µM. 340,000 compounds, 0.99% hits;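 active means inhibition above the mean over all tested compounds plus 3 SD, cut at about 4.2% in these data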;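 further: 0% = DAX1-transfected cells with DMSO and 100% = empty-vector control cells with DMSO; inhibition shows as a rise in luminescence from relieved DAX1 repression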
Target sequence (P51843 207-470 limits assumed): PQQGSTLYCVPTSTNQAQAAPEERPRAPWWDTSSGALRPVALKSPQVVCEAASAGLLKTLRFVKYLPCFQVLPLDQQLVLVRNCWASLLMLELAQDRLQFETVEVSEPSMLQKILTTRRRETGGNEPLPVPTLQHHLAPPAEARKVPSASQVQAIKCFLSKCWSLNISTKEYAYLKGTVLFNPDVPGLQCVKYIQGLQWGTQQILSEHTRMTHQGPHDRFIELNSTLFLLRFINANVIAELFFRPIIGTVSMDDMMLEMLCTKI
LXRb hcDAF ctr: counter-screen for hcDAF-12 agonists: agonists of human LXR-beta | activation, % at 6.8 µM | 3,400 tested, under 10 active | shares compounds with hcDAF12 agonist | HEK293 Gal4-LXR tk-luc reporter, luminescence, 24 h; normalized: DMSO 0%, positive control 100% | AID 743027;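 active means mean percent activation of the reporter above a cutoff set as the average over tested compounds plus their standard deviation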
Target sequence (P55055 whole entry, looked up, the tested form may be a part): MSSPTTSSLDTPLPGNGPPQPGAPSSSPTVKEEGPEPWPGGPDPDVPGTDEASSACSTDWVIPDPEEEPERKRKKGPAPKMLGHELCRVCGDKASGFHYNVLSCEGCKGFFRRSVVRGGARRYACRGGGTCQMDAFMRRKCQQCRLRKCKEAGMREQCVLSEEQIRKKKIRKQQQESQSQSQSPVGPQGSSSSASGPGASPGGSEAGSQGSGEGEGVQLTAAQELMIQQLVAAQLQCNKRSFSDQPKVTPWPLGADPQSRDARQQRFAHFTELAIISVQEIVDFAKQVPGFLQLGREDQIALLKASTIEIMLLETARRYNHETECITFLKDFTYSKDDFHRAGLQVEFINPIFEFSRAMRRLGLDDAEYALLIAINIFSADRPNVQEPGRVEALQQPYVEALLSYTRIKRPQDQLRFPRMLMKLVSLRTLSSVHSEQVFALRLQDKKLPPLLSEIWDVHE
hcDAF12 ag: confirmation of H. contortus DAF-12 agonists; activation, % at 6.8 µM; 3,400 compounds, 61% hits; HEK293 hcDAF-12 lit1-tk-luc reporter, luminescence; % of Δ7-dafachronic acid response; shares compounds with hcDAF12 agonist;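 active means mean activation across triplicate tests above the threshold derived from the earlier primary screen, cut at about 5.5% in these data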;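 further: 0% = DMSO only wells and 100% = 3 µM Δ7-dafachronic acid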
hgDAF12 ag: hgDAF-12 agonism, confirmation assay; 3,300 compounds, 80% hits; HEK293 GAL4-hgDAF12 luciferase reporter, agonist mode; percent of butyrate response; activation, % at 6.8 µM; shares compounds with hgDAF12 agonist;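 active means mean activation over triplicate wells above the hit cutoff derived from the earlier primary screen, cut at about 11% in these data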;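 further: 0% = DMSO low control and 100% = 2 mM sodium butyrate high control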
LXR ag 2: activates human LXR-beta, counter-screen for DAF-12 agonists; activation, % at 6.8 µM; HEK293 Gal4-LXR luciferase reporter, 24 h; shares compounds with hgDAF12 agonist; AID 743051; 3,300 tested, under 10 active;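 active means mean activation of the triplicate above a set limit carried over from the primary screen, none filed active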
Numbers without * were called inactive; . = no result shown. Hits are enriched below; roughly 4.1% of the tested compounds scored in any of these assays.

SMILES | hgDAF12 agonist | ssDAF-12 act | PolyA inh | hcDAF12 agonist | DAX1 inh-1 | DAX1 inh-2 | hgDAF12 ag | LXR ag 2 | others
Cc1c(C(=O)Nc2ccc3c(c2)OCO3)oc2ccccc12 | 18* | 2.8* | -7 | 16* | 2 | 1 | 21* | 1 | LXRb hcDAF ctr=1;hcDAF12 ag=16*
COc1ccc(Nc2nccc(-c3cccc(N)c3)n2)cc1 | 34* | 1 | 12 | 13* | 2 | 2 | 21* | 1 | LXRb hcDAF ctr=2;hcDAF12 ag=8.7*
O=C(NCCN1CCC(Cc2ccccc2)CC1)C1CCCN(S(=O)(=O)c2ccccc2[N+](=O)[O-])C1 (centres undefined) | -6 | -2 | . | -4 | -2 | . | . | .
O=C(Nc1cc2ccccc2oc1=O)c1ccccc1 | 15* | 0 | -14 | 11* | 2 | . | 5 | 1 | LXRb hcDAF ctr=1;hcDAF12 ag=9.2*
NNC(=O)c1cccc(COc2ccccc2Br)c1 | 16* | 1.2* | -8 | 7.2* | 3 | -3 | 15* | 1 | LXRb hcDAF ctr=1;hcDAF12 ag=6.5*
CN(C)CCNC(=O)C1(O)c2cc(Br)ccc2NC(=O)N1c1ccc(Cl)cc1 (centres undefined) | -1 | -1 | 11 | -1 | 0 | 0 | . | .
COc1cccc(Nc2nc(-c3cccnc3)cs2)c1 | 14* | 1.7* | 18 | 13* | 2 | 4.4* | 17* | 1 | LXRb hcDAF ctr=1;hcDAF12 ag=8.2*
CCCCOC(=O)Nc1ccc(N2CCCCC2)cc1 | 13* | 0 | 1 | 4 | 3 | 1 | 13* | 1
C[C@@H]1CCCCO[C@@H](CN(C)Cc2ccc(C(=O)O)cc2)[C@@H](C)CN([C@H](C)CO)C(=O)c2cc(NS(C)(=O)=O)ccc2O1 | 1 | 0 | . | 1 | 2 | . | . | .
COc1ccc(N2Cc3ccccc3C2)cc1Cl | 14* | 0 | 9 | 0 | -2 | 0 | 6 | 0
O=C(CSc1nnc(SCC(=O)c2ccco2)s1)c1ccco1 | -1 | 0 | 9 | 2 | -1 | -1 | . | .
C(=N\n1cnnc1)/c1cccs1 | -1 | -1 | 2 | 0 | 0 | 1 | . | .
CCCCCCC(=O)NC1CCCCN(Cc2ccc(C)cc2)C1=O (centres undefined) | 4 | -1 | . | 0 | -2 | . | . | .
C#CCN(Cc1cccc(F)c1)C(=O)c1nnc2c3cc(F)ccc3n(S(=O)(=O)c3ccc(OC)cc3)c2n1 | 0 | 0 | . | 1 | 1 | . | . | .
CCOC(=O)c1csc(-c2sccc2Br)n1 | 16* | 0.9* | 4 | 7.0* | 3 | 3 | 16* | 1 | LXRb hcDAF ctr=1;hcDAF12 ag=5.8*
O=C(NCc1ccccc1Cl)c1ccc(CSc2nc3ccncc3[nH]2)cc1 | -2 | -1 | 10 | -3 | -1 | -1 | . | .
O=C(CSc1nccn1Cc1ccccc1)NC1CCCC1 | -2 | 0 | 5 | 1 | 1 | 0 | . | .
CCCCCCc1ccc(NC(=O)[C@@H]2CC=C[C@@H]3CCN(Cc4ccccc4)C(=O)[C@@H]32)cc1 | 2 | -1 | . | -2 | . | . | . | .
COC(=O)C1=C(C)N(Cc2ccccc2C(F)(F)F)C(=NCc2cccc(C(F)(F)F)c2)NC1c1ccc(F)cc1 (centres undefined) | 4 | -1 | . | 2 | -1 | . | . | .
Clc1ccccc1Nc1nc(-c2cccnc2)cs1 | 34* | 1.1* | -17 | 11* | 3.7* | 9.5* | 24* | 1 | LXRb hcDAF ctr=2;hcDAF12 ag=7.3*
CCCS(=O)(=O)NCc1cn2c(C)csc2n1 | 15* | 1.1* | -13 | 10* | 3.8* | 4 | 6 | 0 | LXRb hcDAF ctr=0;hcDAF12 ag=4
CC(C)CN(CC(C)C)C(=O)CSc1nc2cccnc2n1C | -5 | -1 | . | -3 | -2 | . | . | .
Cc1cc2nc(-c3cccnc3SCC(=O)NCc3ccco3)[nH]c2cc1C | 14* | 1.3* | -1 | 11* | 2 | -1 | 25* | 1 | LXRb hcDAF ctr=1;hcDAF12 ag=9.1*
CCCCc1ccc(Nc2ncnc3nc[nH]c23)cc1 | 13* | 0 | 8 | 3 | 3 | 2 | 8 | 0
O=C(Nc1ccccc1O)c1csc2c1CCCC2 | 16* | 1 | -10 | 7.4* | 2 | 2 | 13* | 0 | LXRb hcDAF ctr=1;hcDAF12 ag=10*
SMILES | hgDAF12 agonist | ssDAF-12 act | PolyA inh | hcDAF12 agonist | DAX1 inh-1 | DAX1 inh-2 | hgDAF12 ag | LXR ag 2 | others
O=C(Nc1ccccc1O)c1c(O)c2c([nH]c1=O)CCCC2 | 19* | 1.5* | -2 | 8.0* | 3 | 5.0* | 16* | 1 | LXRb hcDAF ctr=1;hcDAF12 ag=6.9*
COc1ccc(OCc2ccc(/C=N\NC(=O)c3sccc3C)o2)cc1 | 14* | -1 | . | 2 | 1 | 1 | 4 | 0
CCCCCCCCN1C(=O)[C@@H](CC(=O)NCCCOC)C[C@@]2(C(=O)OC)C1=C[C@H](C(C)(C)C)O[C@@H]2C | 1 | -1 | . | -1 | -1 | . | . | .
COC(=O)N/N=C/c1ccc(-c2cccc(Cl)c2)o1 | 0 | -1 | 12 | -1 | 1 | 0 | . | .
Cc1nc2ccc(NC(=O)c3cc(Cl)ccn3)cc2s1 | 16* | 0 | -24 | 7.0* | 4 | 4 | 15* | 1 | LXRb hcDAF ctr=1;hcDAF12 ag=5.8*
CCCCc1ccc2nc(NC(=O)c3cccs3)sc2c1 | 27* | 2.5* | . | 6.1* | . | . | 20* | 1
Clc1ccccc1Nc1nnc(-c2ccncc2)s1 | 17* | 1 | -3 | 11* | 4.4* | -3 | 17* | 1 | LXRb hcDAF ctr=1;hcDAF12 ag=6.7*
O=C(/C=C/c1ccco1)Nc1ccc2c(c1)OCCO2 | 16* | 0 | . | 7.5* | 4.4* | 0 | 18* | 1 | LXRb hcDAF ctr=1;hcDAF12 ag=8.9*
O=C(NC(=S)Nc1ccc2c(c1)OCO2)c1ccccc1 | 15* | 1 | -4 | 8.7* | 2 | 3 | 20* | 1 | LXRb hcDAF ctr=2;hcDAF12 ag=6.1*
O=C(COc1ccc(Cc2ccccc2)cc1)c1ccc(F)cc1 | 5 | -1 | 17 | 3 | 0 | 0 | . | .
Brc1c(-c2ccccc2)nc2n1Cc1ccccc1-2 | 16* | 1.8* | -28 | 11* | 2 | 4 | 18* | 1 | LXRb hcDAF ctr=1;hcDAF12 ag=11*
O=C(O)c1c[nH]c2c([N+](=O)[O-])cccc2c1=O | 1 | -1 | . | 0 | -2 | 1 | . | .
Cc1ccn2cc(-c3ccc(Br)cc3)nc2c1 | 14* | 1 | 4 | 12* | 3.7* | -3 | 13* | 1 | LXRb hcDAF ctr=1;hcDAF12 ag=8.4*

Screening results deposited in PubChem BioAssay by several laboratories.
